According to PubChem BioAssay (Tox21):
Where “and” joins values, the source holds several entries; their conditions need not be identical. Identical values can stand only once. Inconclusive results are not listed. The source holds several records for some structures; these can differ, active in one and inactive in another. Calls of active or inactive are those of the source. Unless noted, the call rests on the fitted dose curve; in most records, active means well fitted curve in the direction sought with a large enough effect in the repeat runs; inconclusive means weak or mixed curves; inactive means no such curve, though single readings can be large; an effect the other way counts as inactive or inconclusive.

Assays:
[1] = target: Thyrotropin receptor (Homo sapiens) (UniProt P16473); assay: qHTS assay to identify small molecule antagonists of the thyroid stimulating hormone receptor (TSHR) signaling pathway (AID 1259385; calls by dose curve; further: nearly all actives have a fitted effect of over 20% in size)
Sequence of Thyrotropin receptor (Homo sapiens) (P16473 whole entry, looked up): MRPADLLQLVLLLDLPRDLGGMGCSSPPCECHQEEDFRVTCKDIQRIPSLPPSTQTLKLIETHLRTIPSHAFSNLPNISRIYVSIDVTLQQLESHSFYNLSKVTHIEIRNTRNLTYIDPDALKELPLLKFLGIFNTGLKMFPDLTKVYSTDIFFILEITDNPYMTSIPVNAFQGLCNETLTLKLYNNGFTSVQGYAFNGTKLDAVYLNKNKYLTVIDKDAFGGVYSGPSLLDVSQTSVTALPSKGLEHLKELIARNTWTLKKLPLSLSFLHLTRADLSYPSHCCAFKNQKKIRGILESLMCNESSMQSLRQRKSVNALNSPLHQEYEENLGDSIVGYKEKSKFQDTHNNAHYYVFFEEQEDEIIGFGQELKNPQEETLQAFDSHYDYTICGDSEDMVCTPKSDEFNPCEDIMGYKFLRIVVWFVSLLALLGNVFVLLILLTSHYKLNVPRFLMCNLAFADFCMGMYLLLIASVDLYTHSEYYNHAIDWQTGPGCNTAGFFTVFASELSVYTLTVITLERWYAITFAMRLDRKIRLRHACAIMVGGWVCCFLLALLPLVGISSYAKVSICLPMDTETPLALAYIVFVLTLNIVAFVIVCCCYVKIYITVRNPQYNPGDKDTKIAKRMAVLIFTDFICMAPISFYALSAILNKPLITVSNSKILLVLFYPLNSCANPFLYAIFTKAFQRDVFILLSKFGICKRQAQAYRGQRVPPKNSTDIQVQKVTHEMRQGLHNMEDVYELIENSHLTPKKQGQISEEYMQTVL
In short: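 TSHR-HEK293 cells were plated and held 18 h at 37C/5% CO2, then given compound plus Ro20-1724 and stimulated with TSH at 1.5 ng/mL final. After 30 min at room temperature, cAMP was detected with cAMP-d2/anti-cAMP-cryptate (1 h) by fluorescence.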

[2] = qHTS assay to identify small molecule agonists of the estrogen receptor alpha (ER-alpha) signaling pathway in the presence of an antagonist - cell viability counter screen (AID 1259386);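 further: series mostly up to about 92 µM; cells exposed to compounds for 22 h at 37 °C before the viability read; nearly all actives have a fitted effect of over 30% in size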
In short: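 VM7Luc4E2, stripped-serum pre-culture 5 d; 24hr plating; +ICI-182,780 10.0nM final; cpds 15 conc, 22hr, 37C/5% CO2; CellTiter-Fluor added at 21hr, fluorescence 1hr later.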

[3] = qHTS assay to identify small molecule agonists of the progesterone receptor (PR) signaling pathway - cell viability counter screen (AID 1346799; calls by dose curve; further: nearly all actives have a fitted effect of over 45% in size; further: potency means the concentration at half of the fitted maximal effect)
In short: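 PR-UAS-bla HEK293T cells, 3,000 per well in medium with 2% charcoal-stripped FBS, were preincubated 6 hr at 37C, then exposed to compounds for 16 hr; viability was read as CellTiter-Glo luminescence after 30 min at room temperature.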

[4] = qHTS assay to identify small molecule antagonists of the TGF-beta/Smad signaling pathway - cell viability counter screen (AID 1346824); further: nearly all actives have a fitted effect of over 50% in size
In short: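 SBE-bla HEK 293T cells were plated overnight at 37 C, then given compounds in DMSO plus TGF-beta1 (added as 0.25 ng/mL solution) for 5 hr. After the bla read, CellTiter-Glo was added to the same wells and luminescence read after 30 min at room temperature.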

[5] = qHTS assay to identify small molecule agonists of the TGF-beta/Smad signaling pathway - cell viability counter screen (AID 1346829); further: top concentration of the series differs between compounds; nearly all actives have a fitted effect of over 45% in size
In short: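 Tox21 qHTS format: SBE-bla HEK 293T cells treated with DMSO-dissolved compounds for 5 hr; CellTiter-Glo luminescence after 30 min at room temperature.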

[6] = qHTS assay to identify small molecule agonists of the TGF-beta/Smad signaling pathway (AID 1346859; active means well fitted activation curve with a large enough effect in the signal ratio in the repeat runs, not every such curve was filed as active; the % refers to the signal ratio; further: series mostly up to about 77 µM)
In short: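 HEK 293T cells stably carrying a beta-lactamase reporter driven by the Smad binding element were seeded overnight, exposed to DMSO-dissolved compounds for 5 hr at 37 C, 5% CO2, then loaded with FRET substrate for 2 hr at room temperature.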

[7] = target: Thyrotropin-releasing hormone receptor (Homo sapiens) (UniProt P34981); assay: qHTS assay to identify small molecule antagonists of the thyrotropin-releasing hormone receptor (TRHR) signaling pathway (AID 1346877; active means well fitted inhibition curve with a large enough effect in the repeat runs, not every such curve was filed as active; further: series mostly up to about 51 µM)
Sequence of Thyrotropin-releasing hormone receptor (Homo sapiens) (P34981 whole entry, looked up): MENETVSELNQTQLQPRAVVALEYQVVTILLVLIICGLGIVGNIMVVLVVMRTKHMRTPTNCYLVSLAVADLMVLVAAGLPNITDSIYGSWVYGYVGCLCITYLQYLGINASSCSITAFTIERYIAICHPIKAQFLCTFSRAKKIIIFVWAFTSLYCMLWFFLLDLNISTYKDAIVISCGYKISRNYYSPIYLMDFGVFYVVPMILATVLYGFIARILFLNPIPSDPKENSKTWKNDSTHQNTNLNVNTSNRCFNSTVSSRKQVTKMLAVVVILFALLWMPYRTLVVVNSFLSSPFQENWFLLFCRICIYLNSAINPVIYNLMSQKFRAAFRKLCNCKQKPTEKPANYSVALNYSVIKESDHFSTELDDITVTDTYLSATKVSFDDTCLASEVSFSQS
In short: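 Intracellular calcium fluorescence, read kinetically every second over 3 min, reports TRH-evoked signalling in HEK293 cells carrying TRHR. Test compounds were added 5 min ahead of a 1 nM TRH challenge.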

[8] = Human pregnane X receptor (PXR) small molecule agonists, qHTS cell viability counter screen (AID 1346977); further: nearly all actives have a fitted effect of over 50% in size; further: potency means the concentration at half of the fitted maximal effect
In short: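 PXR-Luc HepG2 cells in medium with 5% charcoal-stripped FBS were pre-incubated 5hr, then exposed to compounds for 24hr at 37C. Viability was read in the same wells by CellTiter-Fluor fluorescence, reagent added after 23hr with a 1hr incubation.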

[9] = Caspase-3/7 induction in HepG2 cells by small molecules, qHTS assay (AID 1346978); further: nearly all actives have a fitted effect of over 15% in size; further: potency means the concentration at half of the fitted maximal effect
In short: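 Wild-type HepG2 cells (2,000/well) were settled 5 h at 37 C, 5% CO2, then exposed to compounds in DMSO for 17 h. Caspase-3/7 activity was read by luminescence 30 min after adding Caspase-Glo 3/7 reagent at room temperature.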

[10] = Caspase-3/7 induction in CHO-K1 cells by small molecules, qHTS cell viability counter screen (AID 1346979); further: nearly all actives have a fitted effect of over 35% in size; further: potency means the concentration at half of the fitted maximal effect
In short: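 Wild-type CHO-K1 cells were seeded at 1,500 per well, rested 5hr at 37 C, then exposed to compounds in DMSO. After 16hr, CellTiter-Fluor reagent was added and fluorescence read 1hr later as the viability measure.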

[11] = Caspase-3/7 induction in CHO-K1 cells by small molecules, qHTS assay (AID 1346980); further: nearly all actives have a fitted effect of over 15% in size
In short: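 Wild-type cells were seeded at 1,500 per well and settled 5 hr at 37 C, 5% CO2, then exposed to DMSO-dissolved compounds for 17 hr. Caspase-Glo 3/7 reagent was added, and luminescence was read after 30min at room temperature.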

[12] = Caspase-3/7 induction in HepG2 cells by small molecules, qHTS cell viability counter screen (AID 1346981); further: series mostly up to about 92 µM; nearly all actives have a fitted effect of over 30% in size
In short: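 HepG2, WT, 2,000 cells/well; 5 hr pre-incubation 37 C/5% CO2; compound pin-transferred from DMSO; 16 hr exposure; CellTiter-Fluor, 1 hr; fluorescence read.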

[13] = target: Nuclear receptor subfamily 1 group I member 2 (Homo sapiens) (UniProt O75469); assay: Human pregnane X receptor (PXR) small molecule agonists, qHTS assay (AID 1346982); further: nearly all actives have a fitted effect of over 35% in size; further: potency means the concentration at half of the fitted maximal effect
Sequence of Nuclear receptor subfamily 1 group I member 2 (Homo sapiens) (O75469 whole entry, looked up): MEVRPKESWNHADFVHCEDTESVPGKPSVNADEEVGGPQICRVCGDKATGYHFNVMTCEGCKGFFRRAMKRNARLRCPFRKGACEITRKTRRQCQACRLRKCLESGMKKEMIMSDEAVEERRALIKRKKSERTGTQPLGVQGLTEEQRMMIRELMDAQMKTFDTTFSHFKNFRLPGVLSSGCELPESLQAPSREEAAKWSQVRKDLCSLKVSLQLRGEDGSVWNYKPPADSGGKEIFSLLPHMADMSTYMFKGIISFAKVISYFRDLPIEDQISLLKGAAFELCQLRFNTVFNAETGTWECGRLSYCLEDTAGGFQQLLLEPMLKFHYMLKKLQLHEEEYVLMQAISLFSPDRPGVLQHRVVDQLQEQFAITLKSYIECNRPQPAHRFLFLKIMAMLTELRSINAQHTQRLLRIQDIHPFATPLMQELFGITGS
In short: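 Luciferase signal from ONE-Glo (30 min, room temperature) measured activation of hPXR-driven CYP3A4 reporter expression in PXR-Luc HepG2 cells treated with compounds for 24 hr at 37 C.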

[14] = target: Progesterone receptor (Homo sapiens) (UniProt P06401); assay: qHTS assay to identify small molecule agonists of the progesterone receptor (PR) signaling pathway (AID 1346784; calls by dose curve; further: nearly all actives have a fitted effect of over 30% in size)
Sequence of Progesterone receptor (Homo sapiens) (P06401 whole entry, looked up): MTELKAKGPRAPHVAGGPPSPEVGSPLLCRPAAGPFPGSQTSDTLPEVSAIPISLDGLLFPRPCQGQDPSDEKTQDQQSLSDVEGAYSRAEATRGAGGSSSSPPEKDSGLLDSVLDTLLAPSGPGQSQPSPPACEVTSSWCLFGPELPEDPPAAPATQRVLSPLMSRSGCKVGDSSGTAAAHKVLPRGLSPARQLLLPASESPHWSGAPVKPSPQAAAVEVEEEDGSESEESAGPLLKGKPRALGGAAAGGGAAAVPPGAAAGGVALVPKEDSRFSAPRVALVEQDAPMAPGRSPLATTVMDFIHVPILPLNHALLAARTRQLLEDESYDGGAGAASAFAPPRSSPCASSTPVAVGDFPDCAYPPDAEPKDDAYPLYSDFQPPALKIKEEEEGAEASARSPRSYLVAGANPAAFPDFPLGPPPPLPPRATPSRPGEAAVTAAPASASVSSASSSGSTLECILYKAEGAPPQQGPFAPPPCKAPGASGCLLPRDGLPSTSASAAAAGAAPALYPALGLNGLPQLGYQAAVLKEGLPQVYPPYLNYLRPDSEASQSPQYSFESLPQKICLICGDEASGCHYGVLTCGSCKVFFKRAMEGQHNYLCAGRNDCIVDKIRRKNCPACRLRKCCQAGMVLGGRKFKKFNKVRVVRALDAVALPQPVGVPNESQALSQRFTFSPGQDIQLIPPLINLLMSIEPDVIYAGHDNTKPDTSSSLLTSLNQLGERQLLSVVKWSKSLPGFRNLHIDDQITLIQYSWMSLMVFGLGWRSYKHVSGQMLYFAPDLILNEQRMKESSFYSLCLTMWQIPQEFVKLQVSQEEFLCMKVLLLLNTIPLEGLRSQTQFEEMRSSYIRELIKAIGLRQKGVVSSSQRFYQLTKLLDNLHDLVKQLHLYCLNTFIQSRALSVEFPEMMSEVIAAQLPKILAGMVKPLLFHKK
In short: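 PR-UAS-bla HEK 293T cells carrying a UAS-driven beta-lactamase reporter were seeded in medium with 2% charcoal-stripped FBS, preincubated 6 hr at 37C, then exposed to compounds in DMSO for 16 hr; agonism was read by LiveBLAzer B/G FRET fluorescence.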

[15] = target: Nuclear receptor subfamily 1 group I member 2 (Rattus norvegicus) (UniProt Q9R1A7); assay: Rat pregnane X receptor (rPXR) activation by small molecules, qHTS assay (AID 1346983); conditions: rPXR luciferase reporter cells, One-Glo luminescence, 24 h; max activation: stronger effect = higher value; further: nearly all actives have a fitted effect of over 20% in size
Sequence of Nuclear receptor subfamily 1 group I member 2 (Rattus norvegicus) (Q9R1A7 whole entry, looked up): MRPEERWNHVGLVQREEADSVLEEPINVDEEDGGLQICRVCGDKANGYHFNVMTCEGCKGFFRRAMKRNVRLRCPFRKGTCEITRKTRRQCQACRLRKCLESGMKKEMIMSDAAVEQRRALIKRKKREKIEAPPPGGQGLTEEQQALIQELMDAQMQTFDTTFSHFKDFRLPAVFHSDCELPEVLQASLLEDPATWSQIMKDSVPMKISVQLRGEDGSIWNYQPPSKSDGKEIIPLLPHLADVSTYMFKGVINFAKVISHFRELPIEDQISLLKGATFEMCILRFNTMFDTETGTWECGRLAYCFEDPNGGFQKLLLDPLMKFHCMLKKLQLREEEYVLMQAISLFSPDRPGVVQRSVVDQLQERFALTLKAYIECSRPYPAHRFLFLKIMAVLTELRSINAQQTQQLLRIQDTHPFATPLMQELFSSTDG
In short: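 Cell-based rPXR luciferase reporter assay, 2,000 cells per well, rested 5hr at 37 C before compound addition in DMSO, then 24 hr at 37 C. One-Glo reagent was added and luminescence read after 30 min at room temperature.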

[16] = target: Nuclear receptor subfamily 1 group I member 2 (Homo sapiens) (UniProt O75469); assay: CYP3A4 induction through human pregnane X receptor (PXR) by small molecules, qHTS assay (AID 1346984); further: nearly all actives have a fitted effect of over 40% in size
In short: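 Luminescence readout: luciferase signal after One-Glo (30 min, room temperature), following 3 h at 37C with 3uM final Luciferin-IPA P450 substrate. Cells were DPX-2 (HepG2, PXR/CYP3A4-luc co-transfected) dosed for 24 h.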

[17] = target: Nuclear receptor subfamily 1 group I member 2 (Homo sapiens) (UniProt O75469); assay: Human pregnane X receptor (PXR) activation by small molecules, qHTS assay (AID 1346985); further: nearly all actives have a fitted effect of over 40% in size
In short: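 DPX-2 cells (HepG2 co-transfected with a PXR response element and a CYP3A4-promoter luciferase construct) were seeded at 2,000 per well, rested 5 hr at 37C, then exposed to DMSO-dissolved compounds for 24 hr. Activation was read as luciferase luminescence.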

[18] = target: Progesterone receptor (Homo sapiens) (UniProt P06401); assay: qHTS assay to identify small molecule antagonists of the progesterone receptor (PR) signaling pathway (AID 1346795; active means well fitted inhibition curve with a large enough effect in the signal ratio in the repeat runs, not every such curve was filed as active; the % refers to the signal ratio)
In short: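 PR-UAS-bla HEK293T cells carrying a UAS-driven beta-lactamase reporter were plated in medium with 2% charcoal-stripped FBS and rested 6 hr at 37C. Compounds were added with 1 nM R5020 (final) for 16 hr, then FRET substrate loaded 2 hr at room temperature.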

[19] = target: Thyrotropin-releasing hormone receptor (Homo sapiens) (UniProt P34981); assay: qHTS assay to identify small molecule agonists of the thyrotropin-releasing hormone receptor (TRHR) signaling pathway (AID 1346891; calls by dose curve; further: series mostly up to about 58 µM)
In short: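 TRHR-expressing HEK293 cells were plated 18 h at 37 °C/5% CO2, loaded with calcium dye 2 h at 37 °C, then given compound in DMSO; fluorescence was read kinetically for 3 min at 1 s intervals.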

[20] = qHTS assay to identify small molecule antagonists of the progesterone receptor (PR) signaling pathway - cell viability counter screen (AID 1346798); further: series mostly up to about 92 µM; nearly all actives have a fitted effect of over 50% in size
In short: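 PR-UAS-bla HEK293T cells in medium with 2% charcoal-stripped FBS were treated with compounds plus R5020 for 16 hr at 37C. Cell viability was then read by CellTiter-Glo luminescence after 30 min at room temperature in the same wells.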
On the % scale 0 is the no-effect control and ±100 the full control effect.

COC(=O)c1ccc(C(=O)OC)cc1
inactive: outcome [1] | Potency [2] | Potency [4] | Potency [5] | outcome [6] | outcome [7] | Potency [11] | Potency [12]
2.2 µM (active) and inactive: Potency [13]
780 nM (active) and inactive: Potency [10]
9.82 µM (active) and inactive: Potency [9]
17.5 µM (active) and inactive: Potency [3]
7.08 µM (active) and inactive: Potency [8]

CCOC(=O)[C@H](CCc1ccccc1)N[C@@H](C)C(=O)N1Cc2ccccc2C[C@H]1C(=O)O
inactive: Potency [2] | Potency [14] | Potency [3] | Potency [4] | Potency [5] | outcome [6] | Potency [8] | Potency [9] | Potency [11] | Potency [12] | max activation [15] -0.751% | outcome [16] | outcome [17]
active: Potency [13] 30.9 µM and 11.9 µM

Oc1c(Cl)cc(Cl)c(Cl)c1Cl
inactive: outcome [1] | Potency [2] | Potency [18] | Potency [4] | Potency [5] | outcome [6] | outcome [7] | Potency [9] | Potency [11]
active: Potency [13] 59.8 µM and 54.5 µM

NC(=O)/N=N/C(N)=O
inactive: Potency [2] | Potency [14] | Potency [18] | Potency [3] | Potency [4] | Potency [5] | outcome [6] | outcome [7] | Potency [19] | Potency [8] | Potency [9] | Potency [10] | Potency [11] | Potency [12] | Potency [13]

O=c1c(-c2ccc(O)cc2)coc2cc(O)ccc12
active: Potency [13] 30.3 µM and 13.7 µM
inactive: outcome [1] | Potency [2] | Potency [14] | Potency [3] | Potency [4] | Potency [5] | outcome [6] | Potency [8] | Potency [9] | Potency [10] | Potency [11] | Potency [12]

C=C(C)C(=O)OCCCCCC
inactive: outcome [1] | Potency [2] | Potency [14] | Potency [3] | Potency [4] | Potency [5] | outcome [6] | outcome [7] | Potency [8] | Potency [10] | Potency [11] | Potency [12] | Potency [13]

Cn1c([N+](=O)[O-])cnc1COC(N)=O
inactive: Potency [2] | Potency [14] | Potency [20] | Potency [3] | Potency [4] | Potency [5] | outcome [6] | Potency [8] | Potency [9] | Potency [10] | Potency [11] | Potency [12] | Potency [13]

c1ccc2[nH]cnc2c1
inactive: Potency [2] | Potency [14] | Potency [3] | Potency [4] | Potency [5] | outcome [6] | outcome [7] | Potency [19] | Potency [8] | Potency [9] | Potency [10] | Potency [11] | Potency [12] | Potency [13]

Nc1cc(-c2ccncc2)c[nH]c1=O
inactive: Potency [2] | Potency [14] | Potency [3] | Potency [4] | Potency [5] | outcome [6] | outcome [7] | Potency [8] | Potency [10] | Potency [11] | Potency [12] | Potency [13] | max activation [15] -1.94% | outcome [16] | outcome [17]
